# Key:
# Assay in all cases: DAPPL (digital affinity profiling via proximity ligation, sequencing); 10 mM Tris-HCl pH 7.5, 50 mM NaCl, 1 mM DTT, 4% glycerol, room temperature, 30 min; GST-TFs on glutathione beads, 16-mer random dsDNA library, 0.1% formaldehyde crosslink after washing; high values mean tight binding
# Details in all cases: protein: recombinant; tags: N-terminal GST; dsDNA, one strand shown
# FLI1 = biological target: T1, FLI1 (Homo sapiens, UniProt Q01543 1-452)
# T1 sequence: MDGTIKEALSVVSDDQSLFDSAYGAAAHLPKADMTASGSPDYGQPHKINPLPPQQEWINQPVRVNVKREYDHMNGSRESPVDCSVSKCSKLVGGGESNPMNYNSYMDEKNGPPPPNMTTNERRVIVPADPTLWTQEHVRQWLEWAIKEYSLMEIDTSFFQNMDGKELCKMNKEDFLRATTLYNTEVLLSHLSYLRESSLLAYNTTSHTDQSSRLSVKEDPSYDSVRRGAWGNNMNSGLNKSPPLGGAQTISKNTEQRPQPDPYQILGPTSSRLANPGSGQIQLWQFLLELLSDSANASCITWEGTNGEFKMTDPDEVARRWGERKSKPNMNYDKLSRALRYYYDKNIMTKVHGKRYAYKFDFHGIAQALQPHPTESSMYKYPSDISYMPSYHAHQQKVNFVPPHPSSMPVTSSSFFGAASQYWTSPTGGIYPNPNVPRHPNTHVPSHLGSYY
# Method in brief: (§1)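 After expression in yeast as GST fusions, human transcription factors were bound to glutathione beads, DNA-barcoded and mixed with a tag-only sample. The pools were incubated with 200 nmole of a 16-mer random double-stranded DNA library in Tris/NaCl/DTT/glycerol buffer (30 min, room temperature), washed and crosslinked with 0.1% formaldehyde. Proximity ligation with BsaI/T4 ligase ran for 1 h at 37 °C, before PCR amplification and sequencing on an Illumina NextSeq500. Binding signal is a hexamer's read frequency for a factor divided by its frequency for the tag-only sample.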
# ELK1 = biological target: T2, ELK1 (Homo sapiens, UniProt P19419 1-428)
# T2 sequence: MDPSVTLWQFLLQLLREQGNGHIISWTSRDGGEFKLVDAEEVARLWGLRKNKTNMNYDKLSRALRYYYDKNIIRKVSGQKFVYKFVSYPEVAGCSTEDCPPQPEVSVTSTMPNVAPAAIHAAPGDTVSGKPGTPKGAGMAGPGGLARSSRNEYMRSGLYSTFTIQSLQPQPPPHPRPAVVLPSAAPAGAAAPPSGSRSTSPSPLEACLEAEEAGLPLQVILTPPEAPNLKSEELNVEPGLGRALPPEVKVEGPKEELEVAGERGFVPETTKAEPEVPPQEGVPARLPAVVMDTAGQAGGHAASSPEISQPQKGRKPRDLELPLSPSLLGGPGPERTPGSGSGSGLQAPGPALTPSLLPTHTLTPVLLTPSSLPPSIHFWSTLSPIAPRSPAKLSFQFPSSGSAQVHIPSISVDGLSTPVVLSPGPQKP
# Method in brief: as §1
# GABPA = biological target: T3, GABPA (Homo sapiens, UniProt Q06546 1-454)
# T3 sequence: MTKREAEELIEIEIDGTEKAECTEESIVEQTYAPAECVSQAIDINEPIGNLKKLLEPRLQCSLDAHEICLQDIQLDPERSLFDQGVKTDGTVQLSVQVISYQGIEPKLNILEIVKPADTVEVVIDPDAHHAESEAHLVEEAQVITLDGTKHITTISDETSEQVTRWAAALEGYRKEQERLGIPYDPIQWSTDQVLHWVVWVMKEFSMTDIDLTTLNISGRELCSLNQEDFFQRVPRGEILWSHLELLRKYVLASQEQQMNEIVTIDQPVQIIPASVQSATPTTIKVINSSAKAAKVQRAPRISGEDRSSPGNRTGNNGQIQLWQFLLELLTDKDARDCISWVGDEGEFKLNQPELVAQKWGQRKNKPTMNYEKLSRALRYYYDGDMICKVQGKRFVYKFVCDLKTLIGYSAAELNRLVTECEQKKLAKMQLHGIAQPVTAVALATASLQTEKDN
# Method in brief: as §1
# ERG = biological target: T4, ERG (Homo sapiens, UniProt P11308 1-479)
# T4 sequence: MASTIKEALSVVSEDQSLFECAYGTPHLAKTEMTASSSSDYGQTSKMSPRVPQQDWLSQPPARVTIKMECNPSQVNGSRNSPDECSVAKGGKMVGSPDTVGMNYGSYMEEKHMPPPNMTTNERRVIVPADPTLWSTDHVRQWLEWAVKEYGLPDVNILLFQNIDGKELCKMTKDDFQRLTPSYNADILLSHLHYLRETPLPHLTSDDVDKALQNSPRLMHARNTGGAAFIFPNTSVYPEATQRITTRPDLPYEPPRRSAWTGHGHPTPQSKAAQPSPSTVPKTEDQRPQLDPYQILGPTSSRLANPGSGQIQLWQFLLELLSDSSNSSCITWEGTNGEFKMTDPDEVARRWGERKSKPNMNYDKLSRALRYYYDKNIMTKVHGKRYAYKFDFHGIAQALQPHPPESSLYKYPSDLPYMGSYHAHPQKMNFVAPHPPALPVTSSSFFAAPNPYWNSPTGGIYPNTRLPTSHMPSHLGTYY
# Method in brief: as §1
# ELF1 = ELF1 (Homo sapiens, UniProt P32519 1-619)
# Sequence of ELF1 (P32519 whole entry): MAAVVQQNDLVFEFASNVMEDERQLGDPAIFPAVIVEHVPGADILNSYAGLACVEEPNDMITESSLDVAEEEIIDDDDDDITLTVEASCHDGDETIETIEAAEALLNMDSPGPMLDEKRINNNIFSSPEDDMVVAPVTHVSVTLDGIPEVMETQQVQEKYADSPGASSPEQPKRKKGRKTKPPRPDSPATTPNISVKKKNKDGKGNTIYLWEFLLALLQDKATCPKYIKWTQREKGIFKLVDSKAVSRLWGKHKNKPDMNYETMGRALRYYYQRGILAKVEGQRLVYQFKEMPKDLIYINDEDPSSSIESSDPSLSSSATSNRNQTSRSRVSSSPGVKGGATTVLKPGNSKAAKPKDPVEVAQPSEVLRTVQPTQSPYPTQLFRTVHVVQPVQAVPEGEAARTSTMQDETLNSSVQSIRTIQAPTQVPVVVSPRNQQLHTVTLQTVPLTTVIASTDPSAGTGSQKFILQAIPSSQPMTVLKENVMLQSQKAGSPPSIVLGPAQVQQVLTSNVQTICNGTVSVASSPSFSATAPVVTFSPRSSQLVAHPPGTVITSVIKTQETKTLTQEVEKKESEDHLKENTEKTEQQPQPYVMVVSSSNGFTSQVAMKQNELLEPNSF
# Method in brief: as §1
# EHF = biological target: T5, EHF (Homo sapiens, UniProt Q9NZC4 1-300)
# T5 sequence: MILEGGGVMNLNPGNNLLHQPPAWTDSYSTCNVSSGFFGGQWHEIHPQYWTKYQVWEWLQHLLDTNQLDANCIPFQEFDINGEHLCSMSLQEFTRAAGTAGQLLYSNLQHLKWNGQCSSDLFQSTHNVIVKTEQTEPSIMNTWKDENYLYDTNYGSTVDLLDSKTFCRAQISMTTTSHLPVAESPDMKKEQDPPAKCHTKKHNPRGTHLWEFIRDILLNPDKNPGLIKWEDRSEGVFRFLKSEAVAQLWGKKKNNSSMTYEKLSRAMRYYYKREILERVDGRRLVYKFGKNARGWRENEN
# Method in brief: as §1
# SPI1 = SPI1 (Homo sapiens, UniProt P17947 1-270)
# Method in brief: as §1
# SPIB = SPIB (Homo sapiens, UniProt Q01892 1-262)
# Sequence of SPIB (Q01892 whole entry): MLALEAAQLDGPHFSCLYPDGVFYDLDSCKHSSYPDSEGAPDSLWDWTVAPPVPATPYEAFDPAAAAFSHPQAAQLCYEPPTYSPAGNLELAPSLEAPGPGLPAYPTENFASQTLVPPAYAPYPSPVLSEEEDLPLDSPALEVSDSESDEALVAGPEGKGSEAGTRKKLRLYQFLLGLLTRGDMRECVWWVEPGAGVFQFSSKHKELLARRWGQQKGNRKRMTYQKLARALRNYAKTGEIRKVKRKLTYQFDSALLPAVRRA
# Method in brief: as §1
# ELK3 = biological target: T6, ELK3 (Homo sapiens, UniProt P41970 1-407)
# T6 sequence: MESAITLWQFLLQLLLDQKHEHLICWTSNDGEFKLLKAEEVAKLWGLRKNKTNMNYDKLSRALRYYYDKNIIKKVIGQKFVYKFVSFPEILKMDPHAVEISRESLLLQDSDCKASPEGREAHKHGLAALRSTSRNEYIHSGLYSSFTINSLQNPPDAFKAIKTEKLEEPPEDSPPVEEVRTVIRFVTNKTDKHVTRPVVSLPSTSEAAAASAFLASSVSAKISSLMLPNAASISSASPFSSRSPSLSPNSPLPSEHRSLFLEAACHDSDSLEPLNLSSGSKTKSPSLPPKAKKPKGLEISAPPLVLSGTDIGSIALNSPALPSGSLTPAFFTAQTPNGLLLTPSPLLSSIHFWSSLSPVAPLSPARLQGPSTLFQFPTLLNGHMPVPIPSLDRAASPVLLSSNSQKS
# Method in brief: as §1
# FEV = biological target: T7, FEV (Homo sapiens, UniProt Q99581 1-238)
# T7 sequence: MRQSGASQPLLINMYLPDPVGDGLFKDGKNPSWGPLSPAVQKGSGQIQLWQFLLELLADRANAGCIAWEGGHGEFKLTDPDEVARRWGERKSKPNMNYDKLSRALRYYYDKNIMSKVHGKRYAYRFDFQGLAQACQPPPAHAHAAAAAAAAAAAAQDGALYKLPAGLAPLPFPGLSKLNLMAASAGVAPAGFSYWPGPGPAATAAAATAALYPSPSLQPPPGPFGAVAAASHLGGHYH
# Method in brief: as §1
# ETV5 = ETV5 (Homo sapiens, UniProt P41161 1-510)
# Sequence of ETV5 (P41161 whole entry): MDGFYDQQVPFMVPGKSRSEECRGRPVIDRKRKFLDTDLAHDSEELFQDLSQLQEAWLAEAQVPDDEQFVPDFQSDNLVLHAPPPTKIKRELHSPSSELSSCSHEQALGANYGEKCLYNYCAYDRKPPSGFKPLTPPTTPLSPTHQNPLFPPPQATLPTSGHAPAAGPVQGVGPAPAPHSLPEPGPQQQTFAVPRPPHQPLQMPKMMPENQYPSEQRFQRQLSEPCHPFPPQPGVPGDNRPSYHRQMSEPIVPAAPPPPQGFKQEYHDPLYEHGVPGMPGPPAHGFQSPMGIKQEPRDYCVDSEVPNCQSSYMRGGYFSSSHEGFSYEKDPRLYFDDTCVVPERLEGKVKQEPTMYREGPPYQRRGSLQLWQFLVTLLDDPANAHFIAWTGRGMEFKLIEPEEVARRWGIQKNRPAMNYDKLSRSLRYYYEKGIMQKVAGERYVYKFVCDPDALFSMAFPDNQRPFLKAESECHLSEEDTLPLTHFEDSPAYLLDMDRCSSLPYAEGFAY
# Method in brief: as §1
# SPIC = biological target: T8, SPIC (Homo sapiens, UniProt Q8N5J4 1-248)
# T8 sequence: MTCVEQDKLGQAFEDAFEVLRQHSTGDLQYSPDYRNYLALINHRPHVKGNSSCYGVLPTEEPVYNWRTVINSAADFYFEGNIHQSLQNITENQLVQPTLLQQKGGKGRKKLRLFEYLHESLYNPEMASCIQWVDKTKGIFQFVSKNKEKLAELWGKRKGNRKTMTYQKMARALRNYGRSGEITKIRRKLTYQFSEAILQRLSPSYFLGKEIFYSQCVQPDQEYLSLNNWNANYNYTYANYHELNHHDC
# Method in brief: as §1
# ELF4 = ELF4 (Homo sapiens, UniProt Q99607 1-663)
# Sequence of ELF4 (Q99607 whole entry): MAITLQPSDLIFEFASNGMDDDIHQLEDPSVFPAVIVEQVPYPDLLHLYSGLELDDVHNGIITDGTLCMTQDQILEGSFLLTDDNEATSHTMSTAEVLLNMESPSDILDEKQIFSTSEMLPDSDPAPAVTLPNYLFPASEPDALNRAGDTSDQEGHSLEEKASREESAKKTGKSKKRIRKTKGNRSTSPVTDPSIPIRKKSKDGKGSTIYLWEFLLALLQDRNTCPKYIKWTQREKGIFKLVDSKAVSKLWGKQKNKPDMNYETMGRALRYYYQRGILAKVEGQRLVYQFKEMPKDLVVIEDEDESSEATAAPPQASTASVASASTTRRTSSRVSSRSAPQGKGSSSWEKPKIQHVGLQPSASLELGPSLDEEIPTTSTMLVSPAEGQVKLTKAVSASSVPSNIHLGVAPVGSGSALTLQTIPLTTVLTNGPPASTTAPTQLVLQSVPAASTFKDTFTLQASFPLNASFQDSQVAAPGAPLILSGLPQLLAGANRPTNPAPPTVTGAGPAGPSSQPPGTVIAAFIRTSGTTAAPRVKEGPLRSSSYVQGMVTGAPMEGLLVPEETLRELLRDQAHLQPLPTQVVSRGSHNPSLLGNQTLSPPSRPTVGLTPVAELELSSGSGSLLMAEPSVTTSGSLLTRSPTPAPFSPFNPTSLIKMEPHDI
# Method in brief: as §1
# ELK4 = biological target: T9, ELK4 (Homo sapiens, UniProt P28324-2 1-405)
# T9 sequence: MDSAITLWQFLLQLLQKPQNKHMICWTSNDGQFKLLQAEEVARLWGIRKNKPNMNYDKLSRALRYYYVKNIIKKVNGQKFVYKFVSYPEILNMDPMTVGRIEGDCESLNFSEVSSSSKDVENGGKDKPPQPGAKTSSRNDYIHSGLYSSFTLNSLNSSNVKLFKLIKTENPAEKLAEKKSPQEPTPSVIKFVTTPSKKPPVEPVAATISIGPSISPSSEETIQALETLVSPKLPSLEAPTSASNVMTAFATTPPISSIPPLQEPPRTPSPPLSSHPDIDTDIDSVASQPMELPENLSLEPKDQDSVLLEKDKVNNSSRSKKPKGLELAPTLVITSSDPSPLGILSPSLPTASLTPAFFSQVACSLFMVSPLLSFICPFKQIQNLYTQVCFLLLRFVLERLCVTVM
# Method in brief: as §1
# ETV2 = biological target: T10, ETV2 (Homo sapiens, UniProt O00321 1-342)
# T10 sequence: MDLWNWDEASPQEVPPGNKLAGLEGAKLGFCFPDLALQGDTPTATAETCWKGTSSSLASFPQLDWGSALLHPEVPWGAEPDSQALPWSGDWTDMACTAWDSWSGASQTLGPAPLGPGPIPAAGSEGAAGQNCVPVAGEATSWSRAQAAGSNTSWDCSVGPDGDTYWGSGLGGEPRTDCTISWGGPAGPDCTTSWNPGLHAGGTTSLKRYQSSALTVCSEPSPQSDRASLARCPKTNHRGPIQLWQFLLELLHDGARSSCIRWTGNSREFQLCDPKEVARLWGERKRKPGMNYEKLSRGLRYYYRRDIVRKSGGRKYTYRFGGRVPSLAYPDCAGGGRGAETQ
# Method in brief: as §1
# ELF3 = biological target: T11, ELF3 (Homo sapiens, UniProt P78545 1-371)
# T11 sequence: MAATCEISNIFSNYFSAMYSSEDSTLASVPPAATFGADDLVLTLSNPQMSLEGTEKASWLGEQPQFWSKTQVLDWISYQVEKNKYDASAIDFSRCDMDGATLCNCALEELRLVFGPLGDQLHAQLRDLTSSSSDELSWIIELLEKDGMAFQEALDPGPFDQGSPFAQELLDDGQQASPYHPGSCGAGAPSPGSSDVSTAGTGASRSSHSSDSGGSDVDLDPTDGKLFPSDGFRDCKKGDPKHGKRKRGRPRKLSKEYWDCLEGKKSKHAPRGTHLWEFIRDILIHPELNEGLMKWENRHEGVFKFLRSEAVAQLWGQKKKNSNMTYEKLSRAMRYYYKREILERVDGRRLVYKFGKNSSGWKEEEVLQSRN
# Method in brief: as §1
# ETV1 = ETV1 (Homo sapiens, UniProt P50549 1-477)
# Sequence of ETV1 (P50549 whole entry): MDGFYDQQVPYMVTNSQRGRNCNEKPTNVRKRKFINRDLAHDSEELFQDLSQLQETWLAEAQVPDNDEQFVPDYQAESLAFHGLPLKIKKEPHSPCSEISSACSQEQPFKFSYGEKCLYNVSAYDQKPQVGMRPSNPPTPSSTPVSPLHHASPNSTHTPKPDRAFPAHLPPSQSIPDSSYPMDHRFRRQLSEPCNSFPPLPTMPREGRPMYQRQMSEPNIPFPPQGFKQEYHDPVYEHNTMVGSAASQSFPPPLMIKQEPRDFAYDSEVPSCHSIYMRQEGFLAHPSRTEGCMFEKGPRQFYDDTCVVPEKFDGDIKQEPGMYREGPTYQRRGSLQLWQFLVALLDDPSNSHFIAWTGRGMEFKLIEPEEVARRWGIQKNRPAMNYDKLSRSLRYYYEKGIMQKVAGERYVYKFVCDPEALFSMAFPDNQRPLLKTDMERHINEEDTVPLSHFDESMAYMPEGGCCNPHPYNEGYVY
# Method in brief: as §1
sequence,measurement,setting,value
ACACCT,binding signal,FLI1,"1.1 fold enrichment (6-mer frequency, TF over GST control)"
same,binding signal,ELK1,"1.09 fold enrichment (6-mer frequency, TF over GST control)"
same,binding signal,GABPA,"1.04 fold enrichment (6-mer frequency, TF over GST control)"
same,binding signal,ERG,"1.12 fold enrichment (6-mer frequency, TF over GST control)"
same,binding signal,ELF1,"1.07 fold enrichment (6-mer frequency, TF over GST control)"
same,binding signal,EHF,"1.13 fold enrichment (6-mer frequency, TF over GST control)"
same,binding signal,SPI1,"1.09 fold enrichment (6-mer frequency, TF over GST control)"
same,binding signal,SPIB,"1.03 fold enrichment (6-mer frequency, TF over GST control)"
same,binding signal,ELK3,"1.06 fold enrichment (6-mer frequency, TF over GST control)"
same,binding signal,FEV,"1.03 fold enrichment (6-mer frequency, TF over GST control)"
same,binding signal,ETV5,"1.03 fold enrichment (6-mer frequency, TF over GST control)"
same,binding signal,SPIC,"1.04 fold enrichment (6-mer frequency, TF over GST control)"
same,binding signal,ELF4,"1.11 fold enrichment (6-mer frequency, TF over GST control)"
same,binding signal,ELK4,"1.1 fold enrichment (6-mer frequency, TF over GST control)"
same,binding signal,ETV2,"1.03 fold enrichment (6-mer frequency, TF over GST control)"
same,binding signal,ELF3,"1.03 fold enrichment (6-mer frequency, TF over GST control)"
same,binding signal,ETV1,"1.13 fold enrichment (6-mer frequency, TF over GST control)"
CAAACC,binding signal,FLI1,"1.16 fold enrichment (6-mer frequency, TF over GST control)"
same,binding signal,ELK1,"1.15 fold enrichment (6-mer frequency, TF over GST control)"
same,binding signal,GABPA,"1.11 fold enrichment (6-mer frequency, TF over GST control)"
same,binding signal,ERG,"1.16 fold enrichment (6-mer frequency, TF over GST control)"
same,binding signal,ELF1,"1.13 fold enrichment (6-mer frequency, TF over GST control)"
same,binding signal,EHF,"1.05 fold enrichment (6-mer frequency, TF over GST control)"
same,binding signal,SPI1,"1.15 fold enrichment (6-mer frequency, TF over GST control)"
same,binding signal,SPIB,"1.06 fold enrichment (6-mer frequency, TF over GST control)"
same,binding signal,ELK3,"1.15 fold enrichment (6-mer frequency, TF over GST control)"
same,binding signal,FEV,"1.18 fold enrichment (6-mer frequency, TF over GST control)"
same,binding signal,ETV5,"1.05 fold enrichment (6-mer frequency, TF over GST control)"
same,binding signal,SPIC,"1.06 fold enrichment (6-mer frequency, TF over GST control)"
same,binding signal,ELF4,"1.2 fold enrichment (6-mer frequency, TF over GST control)"
same,binding signal,ELK4,"1.05 fold enrichment (6-mer frequency, TF over GST control)"
same,binding signal,ETV2,"1.12 fold enrichment (6-mer frequency, TF over GST control)"
same,binding signal,ELF3,"1.15 fold enrichment (6-mer frequency, TF over GST control)"
same,binding signal,ETV1,"1.18 fold enrichment (6-mer frequency, TF over GST control)"
